Results filed as inconclusive are left out. Unmarked numbers belong to inactive results. Activity calls are given as the source filed them. Calls follow the shape of the dose curve; as a rule, active = well fitted cell-killing curve with a large enough effect in the repeat runs; inconclusive = weak or mixed curves, or effect the other way; inactive = flat fitted curve, though single readings scatter.
assay: cAMP Responsive Elements (CRE) small molecule antagonists, cell-based qHTS assay: qHTS cell viability counter screen (AID 2060913); settings: CRE-bla HEK293T viability, CellTiter-Glo luminescence, 5 h; series mostly up to 92.4 µM; viability change, negative = cytotoxic: at the top concentration; also: nearly all actives have a fitted effect of over 40% in size
How it was run: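 Steps: cells plated and held 18 hrs at 37 C/5% CO2; compounds and NKH477 (0.25 uM final) added; 3 hrs incubation; reporter substrate read; CellTiter-Glo added to measure cytotoxicity by luminescence.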
% is scaled to controls: 0 for no effect and ±100 for the full control effect; potency is read from the fitted curve at half-maximal effect.

Row | Compound | Potency | viability change, negative = cytotoxic
1 | C/C=C/c1ccc2c(c1)OCO2 | inactive | –
2 | O=c1[nH]c2cc(Cl)ccc2n1C1CCNCC1 | – | 4.88% [at 42.5 µM]
3 | c1ccc(C2CC2)c(OCC2=NCCN2)c1 | – | 5.84% [at 42.5 µM]
4 | CCC(=O)C(CCN(C)C)(c1ccccc1)c1ccccc1 | – | -0.651% [at 42.5 µM]
5 | O=[N+]([O-])c1ccccc1 | inactive | –
6 | O=c1[nH]c2ccccc2n1C1CCN(CCCC(c2ccc(F)cc2)c2ccc(F)cc2)CC1 | – | -16.8% [at 42.5 µM]
7 | CCOC(=O)C1(c2ccccc2)CCN(CCC(C#N)(c2ccccc2)c2ccccc2)CC1 | – | -2.58% [at 42.5 µM]
8 | CCC(C)c1ccc(O)cc1 (stereo not given) | inactive | –
9 | CC(C)(C)c1ccc(CSc2cnn(C(C)(C)C)c(=O)c2Cl)cc1 | – | -17.6%
10 | CC(COc1ccc(Oc2ccccc2)cc1)Oc1ccccn1 (stereo not given) | – | -2.94%
11 | C=CC(=C)C | – | 2.04%
12 | Cc1ccc(C(=O)Cl)cc1 | – | 8.74%
13 | CCOC(=O)C(Cl)C(C)=O (stereo not given) | – | -12.1%
14 | O=C(NCO)NCO | – | 3.21%
15 | COc1ccc(N)cc1 | inactive | –
16 | CCc1cccc(C)c1N(C(=O)CCl)C(C)COC (stereo not given) | inactive | –
17 | Oc1cccc(Cl)c1 | – | -0.325%
18 | Cc1cccc(C)c1N | inactive | –
19 | CCCCCOC(=O)c1ccccc1C(=O)OCCCCC | inactive | –
20 | C1CN2CCN1CC2 | inactive | –

Row | Compound | Potency | viability change, negative = cytotoxic
21 | CC(C)(Cl)[N+](=O)[O-] | – | -17.3%
22 | COP(=S)(OC)Oc1c(Cl)cc(C)cc1Cl | – | -0.282%
23 | O=[N+]([O-])c1cc(C(F)(F)F)c(Cl)c([N+](=O)[O-])c1Nc1ncc(C(F)(F)F)cc1Cl | 30.6 µM (active) | –
24 | O=S(=O)(O)OOS(=O)(=O)O | inactive | –
25 | C[C@]12CCC(=O)C=C1CC[C@@H]1[C@@H]2CC[C@]2(C)C(=O)CC[C@@H]12 | inactive | –
26 | CN1C(=O)CN=C(c2ccccc2)c2cc([N+](=O)[O-])ccc21 | – | 14% [at 42.5 µM]
27 | Clc1cc2c(cc1Cl)Oc1cc(Cl)c(Cl)cc1O2 | – | 7.14% [at 0.349 µM]
28 | O=c1nc(O)n(Cl)c(=O)n1Cl | inactive | –
29 | O=C(CCCN1CCC2(CC1)C(=O)NCN2c1ccccc1)c1ccc(F)cc1 | – | -0.91% [at 42.5 µM]
30 | CCN(CC)C1CCCCC1 | – | -3.31%
31 | CC(C)C#N | – | -23.4%
32 | CCOP(=S)(OCC)SCCS(=O)(=O)CC | – | -0.853%
33 | C[C@H]1CCCC(=O)CCC/C=C/c2cc(O)cc(O)c2C(=O)O1 | inactive | –
34 | Cn1sc(Cl)cc1=O | – | -0.346%
35 | CSCCCN=C=S | – | 1.47%
36 | CCCCN=C=O | – | 4.25%
37 | CCCCCCCCCCCCN(C)C | – | 0.0742%
38 | O=C(O)C(Br)Br | inactive | –
39 | CCOC(=O)c1cncn1C(C)c1ccccc1 (stereo not given) | – | 0.0916% [at 42.5 µM]
40 | CCOP(=S)(OCC)Oc1cc(C)nc(C(C)C)n1 | inactive | –
